Numbering of substitutions follows the chain as printed.
Key:
Assay in all cases: protein-binding microarray (PBM); PBM: ~300 nM protein, 6 mM HEPES pH 7.8, 80 mM KCl, 0.5 mM EDTA, 0.5 mM EGTA, 6% glycerol, 35 ng/ul poly-dIdC, 1% milk, 1 h, room temperature; Ap Aiptasia and Nv Nematostella (sea anemones) / Co Capsaspora / Aq Amphimedon (sponge) / Dm Drosophila / Hu human; RHD is the Rel homology domain; high values mean tight binding
Details in all cases: dsDNA, one strand shown
[1] = target: T1, GST-Ap-NF-kB RHD (Exaiptasia pallida (Aiptasia), UniProt A0A913YAJ5 2-422)
T1 sequence: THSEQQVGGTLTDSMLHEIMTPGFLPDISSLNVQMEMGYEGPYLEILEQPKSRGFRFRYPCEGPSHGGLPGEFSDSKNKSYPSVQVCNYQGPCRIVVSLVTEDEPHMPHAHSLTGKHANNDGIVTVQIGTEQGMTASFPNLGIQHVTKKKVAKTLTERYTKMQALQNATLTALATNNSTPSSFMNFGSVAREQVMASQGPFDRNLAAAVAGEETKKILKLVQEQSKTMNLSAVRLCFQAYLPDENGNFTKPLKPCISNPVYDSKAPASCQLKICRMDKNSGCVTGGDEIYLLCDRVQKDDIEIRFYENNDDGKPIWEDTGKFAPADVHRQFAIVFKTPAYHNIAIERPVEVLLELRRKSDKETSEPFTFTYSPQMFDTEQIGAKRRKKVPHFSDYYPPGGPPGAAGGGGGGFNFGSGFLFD

[2] = target: T2, GST-Nv-NF-kB (Cys allele) (Nematostella vectensis, UniProt E5G601 2-411)
T2 sequence: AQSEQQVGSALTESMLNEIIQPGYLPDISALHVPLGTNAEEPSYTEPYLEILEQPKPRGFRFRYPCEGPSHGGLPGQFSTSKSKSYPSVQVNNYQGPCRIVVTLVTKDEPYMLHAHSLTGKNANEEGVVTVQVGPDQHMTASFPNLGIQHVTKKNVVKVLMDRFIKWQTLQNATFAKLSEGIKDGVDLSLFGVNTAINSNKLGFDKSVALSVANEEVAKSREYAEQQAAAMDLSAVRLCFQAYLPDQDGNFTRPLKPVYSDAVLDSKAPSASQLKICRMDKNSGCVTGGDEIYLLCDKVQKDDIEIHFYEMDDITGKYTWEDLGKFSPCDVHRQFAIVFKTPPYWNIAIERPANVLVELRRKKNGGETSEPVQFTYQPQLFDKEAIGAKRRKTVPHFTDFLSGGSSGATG

[3] = target: T3, GST-Nv-NF-kB (Ser allele) (Nematostella vectensis, UniProt A7UNT2 2-411)
T3 sequence: T2 sequence with Q21R, C66S, S207N, E215Q, V217A, E225K, A268E, D399E

[4] = target: T4, GST-Co-NF-kB (Capsaspora owczarzaki, UniProt F1ARL5 200-546)
T4 sequence: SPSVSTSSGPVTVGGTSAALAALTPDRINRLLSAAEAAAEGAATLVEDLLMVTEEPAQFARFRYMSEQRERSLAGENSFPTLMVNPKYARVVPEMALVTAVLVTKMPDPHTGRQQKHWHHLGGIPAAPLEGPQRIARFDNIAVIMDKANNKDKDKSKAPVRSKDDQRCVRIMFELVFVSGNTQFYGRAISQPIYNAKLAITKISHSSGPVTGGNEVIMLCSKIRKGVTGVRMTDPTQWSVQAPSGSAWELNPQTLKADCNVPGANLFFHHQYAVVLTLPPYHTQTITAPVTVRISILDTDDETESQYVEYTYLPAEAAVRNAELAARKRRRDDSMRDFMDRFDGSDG

[5] = target: T5, GST-Dm-Relish (Drosophila melanogaster, UniProt Q94527 99-473)
T5 sequence: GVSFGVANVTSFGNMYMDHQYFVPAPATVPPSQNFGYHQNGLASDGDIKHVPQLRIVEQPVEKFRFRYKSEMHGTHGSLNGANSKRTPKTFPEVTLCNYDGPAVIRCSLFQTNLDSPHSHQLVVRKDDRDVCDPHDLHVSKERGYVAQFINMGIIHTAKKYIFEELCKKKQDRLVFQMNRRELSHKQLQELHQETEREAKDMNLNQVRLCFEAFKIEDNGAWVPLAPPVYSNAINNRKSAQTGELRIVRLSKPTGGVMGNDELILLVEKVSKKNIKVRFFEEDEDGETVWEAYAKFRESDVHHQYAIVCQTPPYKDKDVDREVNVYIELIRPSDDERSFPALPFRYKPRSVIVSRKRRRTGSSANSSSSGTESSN

[6] = target: T6, GST-Aq-NF-kB (Amphimedon queenslandica, UniProt A9Y5G7 2-389)
T6 sequence: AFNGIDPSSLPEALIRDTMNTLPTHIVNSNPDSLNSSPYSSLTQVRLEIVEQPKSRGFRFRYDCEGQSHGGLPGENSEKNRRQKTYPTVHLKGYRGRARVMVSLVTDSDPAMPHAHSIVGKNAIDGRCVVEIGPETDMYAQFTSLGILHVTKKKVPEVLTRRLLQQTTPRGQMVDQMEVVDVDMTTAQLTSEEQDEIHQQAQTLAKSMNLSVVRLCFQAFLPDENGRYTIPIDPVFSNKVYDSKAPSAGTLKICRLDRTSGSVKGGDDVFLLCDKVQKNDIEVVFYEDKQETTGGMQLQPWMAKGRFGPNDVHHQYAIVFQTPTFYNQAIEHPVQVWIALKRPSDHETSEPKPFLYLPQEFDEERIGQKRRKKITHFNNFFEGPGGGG

Sequence	binding signal [1] [z-score]	binding signal [2] [z-score]	binding signal [3] [z-score]	binding signal [4] [z-score]	binding signal [5] [z-score]	binding signal [6] [z-score]
CCGATTAACATCACGTATTCCCCTGATGTTAATCGGGTCTTGATTCGCTTGACGCTGCTG	7.14	7.75	7.86	6.56	4.86	5.55
CCGATTAACATCACTATTTTCCCTGATGTTAATCGGGTCTTGATTCGCTTGACGCTGCTG	3.72	4.96	6.91	5.27	1.52	3.51
CCGATTAACATCAGGGGATTAAATGATGTTAATCGGGTCTTGATTCGCTTGACGCTGCTG	4.91	6.29	7.01	3.71	5.28	5.21
CCGATTAACATCAATTTATCCCCTGATGTTAATCGGGTCTTGATTCGCTTGACGCTGCTG	5.26	5.83	7.39	7.11	3.35	3.84
CCGATTAACATCACCCATTCCCCTGATGTTAATCGGGTCTTGATTCGCTTGACGCTGCTG	6.25	5.53	7.1	5.33	2.33	4.22
CCGATTAACATCAACGTTTTCCCTGATGTTAATCGGGTCTTGATTCGCTTGACGCTGCTG	3.04	4.61	6.7	4.29	1.51	3.21
CCGATTAACATCACGGGATTTTCTGATGTTAATCGGGTCTTGATTCGCTTGACGCTGCTG	5.11	4.77	4.15	1.98	6.84	5.2
CCGATTAACATCATTAGGGAAAATGATGTTAATCGGGTCTTGATTCGCTTGACGCTGCTG	3.51	6.08	7.94	2.21	1.55	4.53
CCGATTAACATCAGGGAAAAAAATGATGTTAATCGGGTCTTGATTCGCTTGACGCTGCTG	3.48	5.81	7.5	5.71	2.19	4.63
CCGATTAACATCAGCCCCCCGTCTGATGTTAATCGGGTCTTGATTCGCTTGACGCTGCTG	3.16	2.22	1.71	3	3.83	3.37
CCGATTAACATCAGGGGAACTAATGATGTTAATCGGGTCTTGATTCGCTTGACGCTGCTG	4.99	5.41	6.66	6.12	4.37	4.07
CCGATTAACATCAGGGGATACCCTGATGTTAATCGGGTCTTGATTCGCTTGACGCTGCTG	8.36	7.45	6.59	3.74	9.05	8.11
CCGATTAACATCAGCCCCCCCCCTGATGTTAATCGGGTCTTGATTCGCTTGACGCTGCTG	4.45	5.13	3.95	5.44	4.51	5.11
CCGATTAACATCAATTTCCCGTATGATGTTAATCGGGTCTTGATTCGCTTGACGCTGCTG	2.46	4.12	4.4	3.1	1.58	3.17
CCGATTAACATCAGGGGAACCTATGATGTTAATCGGGTCTTGATTCGCTTGACGCTGCTG	6.11	6.27	7.41	5.66	4.09	4.46
CCGATTAACATCAACGGGAACTCTGATGTTAATCGGGTCTTGATTCGCTTGACGCTGCTG	2.34	1.64	1.08	1.78	1.77	2.25
CCGATTAACATCACAAATTTCCCTGATGTTAATCGGGTCTTGATTCGCTTGACGCTGCTG	4.62	6.4	6.92	5.22	3.72	6.5
CCGATTAACATCAGGGGAGATTATGATGTTAATCGGGTCTTGATTCGCTTGACGCTGCTG	6.83	5.48	6.7	5.91	2.68	4.52
CCGATTAACATCACTTTTTTCCCTGATGTTAATCGGGTCTTGATTCGCTTGACGCTGCTG	2.9	4.9	6.59	6.08	2.28	3.49
CCGATTAACATCACATTTCCCCATGATGTTAATCGGGTCTTGATTCGCTTGACGCTGCTG	4.9	6.14	8.95	7.21	2.25	3.87
CCGATTAACATCAGGGGTGGGGATGATGTTAATCGGGTCTTGATTCGCTTGACGCTGCTG	4.17	3.38	3.28	5.49	2.85	3.59
CCGATTAACATCAGAGTTTTCCCTGATGTTAATCGGGTCTTGATTCGCTTGACGCTGCTG	3.96	5.58	6.71	4.75	1.89	4.65
CCGATTAACATCAAGCCCCCCCATGATGTTAATCGGGTCTTGATTCGCTTGACGCTGCTG	4.83	3.07	3.1	3.51	3.97	3.85
CCGATTAACATCACTTTCCCCCCTGATGTTAATCGGGTCTTGATTCGCTTGACGCTGCTG	5.84	5.86	7.31	9.03	4.29	5.34
CCGATTAACATCAAGGGAAAATATGATGTTAATCGGGTCTTGATTCGCTTGACGCTGCTG	3.77	7.5	8.19	4.43	1.66	4.44

Source: PMC5700166
